From PubChem BioAssay AID488859 (Sanford-Burnham Center for Chemical Genomics, 2010)
Hit rate of the full screen: of about 1,400 compounds, about 970 (69%) were called active. Inconclusive results (about 5%) are left out. The set was probably picked from earlier hits. Not all results are given here. Unmarked numbers belong to inactive results. No stated cut-off is given here; in the data, active means inhibition above about 45%; inconclusive means no clear call, values can overlap the other calls; inactive means below that.

target: Ubiquitin-conjugating enzyme E2 N (Homo sapiens) (UniProt P61088); assay: retested blockers of UBC13 chain formation – biochemical, TR-FRET, single concentration, confirmation (AID 488859); conditions: UBC13 polyubiquitination, at 10 µM, active compounds read high
Sequence (P61088 whole entry, looked up): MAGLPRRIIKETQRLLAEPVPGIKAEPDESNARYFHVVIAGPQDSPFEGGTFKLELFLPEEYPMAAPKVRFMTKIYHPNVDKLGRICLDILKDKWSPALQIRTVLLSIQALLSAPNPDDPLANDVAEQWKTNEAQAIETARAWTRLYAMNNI

Q: Which inhibition does the source give for `CN1CCC(CN)(N2CCN(c3ccccc3)CC2)CC1` here?
A: 48.6% (active)

Q: Which inhibition does the source give for `CCOc1ccc(N(C(=O)c2snc(C(N)=O)c2N)C(C(=O)NCC2CCCO2)c2c[nH]c3ccccc23)cc1` (configuration not stated) here?
A: 100% (active)

Q: How did the inhibition turn out when `CCOC(=O)c1ccc(NC(=O)c2nc[nH]c2C(=O)NCc2ccccc2)cc1` was run?
A: 25.1%

Q: Which inhibition does the source give for `Cc1c(CN2CCC(CO)(CCOc3ccccc3)CC2)[nH]c2ccc(Cl)cc12` here?
A: 74% (active)

Q: `CC[C@@H](C)[C@@H]1CN([C@@H](C)CN2CCC[C@H]2CN2C(N)=NC[C@H]2C(C)C)C(=N)N1CCc1ccc(Cl)c(Cl)c1` was tested. Which inhibition did it give?
A: 38.2%

Q: For `CC(=O)NC(=S)NNC(=O)c1ccc(Br)cc1`, which inhibition is on record?
A: 89.8% (active)

Q: With `Cc1ccccc1C(=O)OC1OC(=O)C(Cl)=C1Nc1ccccc1` (configuration not stated) as the molecule, how does the inhibition read?
A: 88.9% (active)

Q: `CCOC(=O)N1CCN(C(=O)Cc2ccc(-n3c(=S)[nH]c4ccccc4c3=O)cc2)CC1` was tested. Which inhibition did it give?
A: 37.3%

Q: With `COc1ccccc1NC(=O)CSc1nnc(-c2ccoc2C)n1CCc1ccccc1` as the molecule, how does the inhibition read?
A: 94.4% (active)

Q: `C=C1c2c(Cl)ccc(O)c2C(O)=C2C(=O)[C@]3(O)C(O)=C(C(N)=O)C(=O)[C@@H](N(C)C)[C@@H]3[C@@H](O)C12` (some centres not stated) was tested. Which inhibition did it give?
A: 50.8% (active)

Q: Which inhibition does the source give for `Cc1ccc(C(=O)N/C(=C/c2ccc(-c3cccc([N+](=O)[O-])c3)o2)C(=O)NCCCN(C)C)cc1` here?
A: 78% (active)

Q: Which inhibition does the source give for `Cc1ccc(N(C(=O)c2snc(C(N)=O)c2N)C(C(=O)NCC2CCCO2)c2c[nH]c3ccccc23)cc1` (configuration not stated) here?
A: 70.6% (active)

Q: For `Cc1ccc(NC2=C(Cl)C(=O)OC2OC(=O)c2ccccc2C)cc1` (configuration not stated), which inhibition is on record?
A: 62% (active)

Q: With `Cc1ncc(CO)c(/C=N/NC(=O)c2cccc(S(=O)(=O)N3CCCC3)c2)c1O` as the molecule, how does the inhibition read?
A: 32.9%

Q: `CCCOc1ccc(Cl)cc1Nc1nc(NCCO)nc(N2CCCC2)n1` was tested. Which inhibition did it give?
A: 16.5%

Q: `CN(C)CCCN(C(=O)c1ccc(S(=O)(=O)N2CCCCCC2)cc1)c1nc2cc3c(cc2s1)OCCO3` was tested. Which inhibition did it give?
A: 110% (active)

Q: For `C#CCOCCOCCOCCNc1nc(N2CCN(C(=O)CCCCCCCCCCNC(=O)[C@H](CCCCN)n3cc(C)nn3)CC2)nc(N2CCN(C(=O)CCCCCCCCCCNC(=O)[C@H](CO)n3cc(CCCSC)nn3)CC2)n1`, which inhibition is on record?
A: 121% (active)

Q: `Cn1c(C(=O)NCCCN2CCN(c3cccc(Cl)c3)CC2)cc2c(=O)n(C)c3ccccc3c21` was tested. Which inhibition did it give?
A: 38.7%

Q: `CC1CN(C(=O)CCC(=O)NCCCN2CCC(Cc3ccccc3)CC2)c2cc(Cl)ccc2O1` (configuration not stated) was tested. Which inhibition did it give?
A: 87.8% (active)

Q: For `CCCCCCCCCCOC(=O)Cn1c(COc2cccc(OC)c2)[n+](C)c2ccccc21`, which inhibition is on record?
A: 63.8% (active)

Q: Which inhibition does the source give for `COc1ccnc2c1c(=O)n(Cc1cccc(F)c1)c(=O)n2C` here?
A: 52.3% (active)

Q: How did the inhibition turn out when `O=c1cc(CO)oc(C(Nc2cccc(C(F)(F)F)c2)c2ccccn2)c1O` (configuration not stated) was run?
A: 88.9% (active)

Q: Which inhibition does the source give for `Cc1cccc(-c2nc3ccc(C(=O)NCCN4CCN(C)CC4)cc3nc2-c2cccc(C)c2)c1` here?
A: 72.8% (active)

Q: `CCCCN(C)CCCNC(=O)c1cc(-c2cccs2)nc2ccccc12` was tested. Which inhibition did it give?
A: 45.7% (active)

Q: For `C#CCOCCOCCOCCNc1nc(N2CCN(C(=O)C(Cc3ccc(O)cc3)n3cc(C(N)CC(C)C)nn3)CC2)nc(N2CCN(C(=O)C(Cc3ccc(O)cc3)n3cc(C(N)C(C)CC)nn3)CC2)n1` (configuration not stated), which inhibition is on record?
A: 23.8%

Q: Which inhibition does the source give for `CCN(CC)CCNC(=O)c1ccc(NC(=O)c2cc(-c3ccncc3)nc3ccccc23)cc1` here?
A: 91.5% (active)

Q: How did the inhibition turn out when `COc1ccc2sc(-c3ccc(S(C)(=O)=O)cc3)c(C#Cc3cncn3C)c2c1` was run?
A: 29.5%

Q: With `COc1ccc(C(CNC(=O)c2ccc(S(=O)(=O)Nc3ccccc3F)cc2)N(C)C)cc1` (configuration not stated) as the molecule, how does the inhibition read?
A: 114% (active)

Q: Which inhibition does the source give for `COc1cccc2sc3cc(NCC[C@@H]4CCCN4C)ccc3c(=O)c12` here?
A: 41.3%

Q: Which inhibition does the source give for `CN1CCN(CCCNC(=O)c2ccc(/C=C3\Oc4ccccc4N(Cc4ccc(Cl)cc4)C3=O)cc2)CC1` here?
A: 111% (active)

Q: For `c1ccc(C[C@H]2CNCCN2CCC23CC4CC(CC(C4)C2)C3)cc1`, which inhibition is on record?
A: 42.5%

Q: How did the inhibition turn out when `CN(C)c1ccnc2sc3c(=O)n(Cc4ccccc4)cnc3c12` was run?
A: 57.1% (active)
